PubChem BioAssay
Where “and” joins values, the source holds several entries; their conditions need not be identical. Identical values can stand only once.

System: not listed separately
Experiment: small-molecule binders of probe aInhba, primary screen, biochemical, small-molecule microarray, 635/667 nm fluorescence (AID 1148);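 note: score merges 667nm spot fluorescence with signal-to-noise for antibody binding to printed compounds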
Details: higher = more signal

| Structure (SMILES) | composite z-score |
| --- | --- |
| C=CCN(Cc1ccccc1)C(=O)C1N(c2ccc(CCO)cc2)C(=O)C2C(C(=O)O)C3C=CC21O3 (stereo unspecified) | -0.273 and -0.206 |
| CCOC(=O)C[C@H]1[C@H](OC(=O)c2ccccc2-c2ccccc2)[C@@H](NC(=O)Cc2ccc(OC)cc2)c2cc(OCCCO)ccc2N1C(=O)c1ccc2ccccc2n1 | 0.0543 and 0.168 |
| CC(C)CCN1CCc2nc(-c3ccccc3)c3c(c2C1)CO[C@@H](C)C3 | 0.0173 |
| CCOC(=O)[C@@H]1CC=C2CC1C(=O)N1CCC[C@@H]1[C@H]2O[Si](C)(C)C(C)(C)C (stereo partly specified) | 0.027 and -0.319 |
| COC(=O)[C@@]1(Cc2ccc(OC)cc2)[C@H]2c3cc(C(=O)N(C)C)n(Cc4ccc(O)c(OC)c4)c3C[C@H]2CN1C(=O)c1ccccc1 | 0.293 and 0.714 |
| CO[C@H]1COC(=O)CC=C[C@H](C)[C@H](OC)COC(=O)[C@@H](C)COC(=O)CC=C[C@@H]1C | -0.195 and -0.224 |
| CCOC(=O)C[C@H]1[C@H](OC(=O)c2ccccc2-c2ccccc2)[C@@H](NC(=O)c2ccccc2)c2cc(OCCCO)ccc2N1C(=O)c1ccc2ccccc2n1 | 0.216 and 0.0047 |
| C=CCN(CCCC)C(=O)C1N(c2c(Cl)cccc2CO)C(=O)C2C(C(=O)O)C3C=CC21O3 (stereo unspecified) | -0.231 and 0.72 |

Target: Torsin-1A (Homo sapiens) (UniProt O14656)
Sequence (O14656 whole entry, looked up): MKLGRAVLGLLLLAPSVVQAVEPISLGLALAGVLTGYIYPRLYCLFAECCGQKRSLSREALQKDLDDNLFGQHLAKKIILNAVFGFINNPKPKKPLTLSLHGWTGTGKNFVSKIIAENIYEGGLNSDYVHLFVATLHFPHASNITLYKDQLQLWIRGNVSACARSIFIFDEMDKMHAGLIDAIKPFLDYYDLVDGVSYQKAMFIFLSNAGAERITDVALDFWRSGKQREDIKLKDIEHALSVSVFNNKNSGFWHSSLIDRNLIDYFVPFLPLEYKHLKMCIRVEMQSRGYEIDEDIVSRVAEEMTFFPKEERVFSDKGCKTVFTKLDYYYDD
Experiment: torsin A binders from cell lysate, primary screen, small-molecule microarray, wild-type, 635/667 nm (AID 1149)
Details: COS7 hTOR1A-WT lysate, 635 nm fluorescence, higher = more signal

| Structure (SMILES) | composite z-score |
| --- | --- |
| CC(CO)N1C(=O)[C@@H]2C3C(=O)OCCC=C[C@H]3OC23C=CCN(c2ccc(Cl)cc2)C(=O)[C@@H]13 (stereo partly specified) | -1.09 and -1.53 |
| CCOC(=O)NN=C1C[C@@H](O)[C@@H](O)[C@@H]2[C@@H]3C(=O)N(Cc4ccc5c(c4)OCO5)C(=O)[C@@H]3CC[C@@H]12 | 0.39 |
| C=CCN(C(=O)C(c1cccs1)N(C(=O)/C=C\C(=O)O)c1ccc(CCO)cc1)C(C)(C)C (stereo unspecified) | -0.603 and -2.33 |
| C=CCN(C(=O)C(c1cccs1)N(C(=O)/C=C\C(=O)O)c1c(Cl)cccc1CO)C(C)(C)C (stereo unspecified) | -3.44 and -4.12 |
| C=CCN(CCCCC)C(=O)C1N(c2c(Cl)cccc2CO)C(=O)C2C(C(=O)O)C3C=CC21O3 (stereo unspecified) | -1.44 and -3.52 |
| C=CCN(CCCC)C(=O)C(c1cccs1)N(CCOCCO)C(=O)/C=C\C(=O)O (stereo unspecified) | -0.289 and 0.536 |
| CCCCCN1CC=CC23O[C@@H]4C=CCCOC(=O)C4[C@H]2C(=O)N(C(C)CO)[C@@H]3C1=O (stereo partly specified) | 1.07 and -1.42 |
| COC(=O)[C@H](C)NC(=O)CCC1CC(OC(=O)NCCc2ccc(F)cc2)CC2(CCCC(COC(=O)NCCCN3CCCC3=O)O2)O1 (stereo partly specified) | 0.273 |
| COC(=O)C1=C(C)N(Cc2ccccc2)C2=C(C(C)=O)C[C@@](O)(C(=O)OC)C(=O)N2[C@@H]1c1ccccc1 | 1.39 and 0.336 |
| C=CCN(CCCCC)C(=O)C(c1cccs1)N(C(=O)/C=C\C(=O)O)c1c(Cl)cccc1CO (stereo unspecified) | -2.37 and -3.28 |
| CC(C)CON=C1C[C@@H](O)[C@@H](O)[C@@H]2[C@@H]3C(=O)N(c4cccc(Oc5ccccc5)c4)C(=O)[C@@H]3CC[C@H]12 | -0.243 |
| C=CCN(C(=O)C(c1cccs1)N(C(=O)/C=C\C(=O)O)C(C)(C)CO)c1ccc(OC)cc1 (stereo unspecified) | -1.58 and -0.301 |
| CCCNC(=O)OC[C@H]1O[C@H](CCON=C(C)CCN2CCc3nc(-c4ccccc4)c(-c4ccccc4)cc3C2)C=C[C@@H]1Oc1ccc(OC)cc1 | 0.479 |
| C=CC[C@@H](O)c1ccc(O)c(F)c1 | -1.73 and -0.874 |
| C=CCN(Cc1ccccc1)C(=O)C(c1cccs1)N(C(=O)/C=C\C(=O)O)c1c(Cl)cccc1CO (stereo unspecified) | -2.82 and -2.49 |
| CC(C)[Si]1(C(C)C)OCc2cc(CCCc3cc4c(c(CCc5ccccc5)n3)[Si](C(C)C)(C(C)C)OC4)nc(CCc3ccccc3)c21 | -0.473 and 0.21 |
| COC(=O)[C@@]1(Cc2ccc(F)cc2)[C@H]2c3cc(C(=O)N4CCCC4)n(Cc4c(CO)[nH]cc(C)c4=O)c3C[C@H]2CN1C(=O)c1ccccc1 | 0.113 and -0.501 |
| C=CCN(C(=O)C1N(c2ccc(CCO)cc2)C(=O)C2C(C(=O)O)C3C=CC21O3)c1ccc(OC)cc1 (stereo unspecified) | -1.29 and -2.7 |
| C=CCN(C(=O)C1N(CCOCCO)C(=O)C2C(C(=O)O)C3C=CC21O3)C(C)(C)C (stereo unspecified) | -1.93 and -2.63 |
| CCOC(=O)c1ccc(NC(=O)O[C@H]2[C@H](OC(=O)Nc3ccccc3)[C@H](OC(=O)Nc3ccccc3)[C@@H](OC)O[C@@H]2CO)cc1 | 0.147 and 0.386 |
| CC(C)=NOCc1ccc(-c2cn([C@@H]3COC[C@H]3O)nn2)cc1 | 0.538 |
| C[C@@H]1CC[C@H]2C(=O)O[C@H](CN=[N+]=[N-])CN2[C@H]1c1ccc(Br)cc1 | 0.225 and 0.372 |
| C=CCN1C(=O)[C@]2(O[C@H](CCn3cc(CCO)nn3)[C@@H]([Si](C)(C)c3ccc(OC)cc3)[C@@H]2C)c2cc(N3C(=O)c4cccc5cccc3c45)ccc21 | 0.317 and 0.0769 |
